Screening results: PubChem BioAssay, NMMLSC
RGS16-Gao: modulators of RGS16 binding to Galphao, primary screen, biochemical, human proteins, multiplexed bead flow cytometry; Regulator of G-protein signaling 16 (Homo sapiens) + Guanine nucleotide-binding protein …; bead-based flow cytometry RGS16-Galphao binding, fluorescence; actives lie on both sides; binding response (% of control), % at 10 µM; 220,000 tested, 0.38% active;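 further: Galphao activated by GDP with aluminum fluoride before binding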
Target sequence (O15492 whole entry, looked up): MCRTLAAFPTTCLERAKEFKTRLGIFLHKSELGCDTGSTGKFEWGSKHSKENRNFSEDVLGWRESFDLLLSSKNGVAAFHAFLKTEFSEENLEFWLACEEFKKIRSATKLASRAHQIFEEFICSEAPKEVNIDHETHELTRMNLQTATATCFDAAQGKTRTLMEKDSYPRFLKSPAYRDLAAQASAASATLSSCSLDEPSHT
Target sequence (P09471 whole entry, looked up): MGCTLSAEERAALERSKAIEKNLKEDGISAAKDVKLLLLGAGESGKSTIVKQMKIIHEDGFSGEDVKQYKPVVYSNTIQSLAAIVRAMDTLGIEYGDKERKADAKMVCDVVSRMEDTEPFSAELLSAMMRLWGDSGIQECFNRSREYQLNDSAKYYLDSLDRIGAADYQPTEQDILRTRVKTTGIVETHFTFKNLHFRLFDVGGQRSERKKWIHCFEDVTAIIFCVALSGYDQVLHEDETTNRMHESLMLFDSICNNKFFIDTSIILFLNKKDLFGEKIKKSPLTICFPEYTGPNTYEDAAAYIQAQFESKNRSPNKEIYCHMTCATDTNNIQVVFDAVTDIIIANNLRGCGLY
RGS8-Gao: RGS8-Galphao binding modulators, primary screen, biochemical, multiplexed bead flow cytometry; Guanine nucleotide-binding protein G(o) subunit alpha (Homo sapiens), P09471; actives lie on both sides; response (percent of control binding), % at 10 µM; 220,000 tested, 0.34% active; AID 1423, 2008; in the data active means response below about 60% or above about 140%; inactive means in between;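 further: Galphao activated as the GDP aluminium fluoride complex binding bead-coupled RGS8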
Target sequence (P09471 whole entry, looked up): as above
RGS7-Gao reg: RGS7-Galphao binding modulators, primary screen, biochemical, multiplexed bead flow cytometry; binding response (% of control), % at 10 µM; Guanine nucleotide-binding protein G(o) subunit alpha (Homo sapiens), P09471; actives lie on both sides; 220,000 tested, 0.35% active; in the data active means binding response below about 49% or above about 150%; inconclusive means no clear call, values can overlap the other calls; inactive means in between;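 further: fluorescent Galphao held in activated GDP-AlF4 state binding bead-coupled RGS7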
RGS4-Gao reg: modulators of RGS4 binding to Galphao, primary screen, biochemical, multiplexed bead flow cytometry | Guanine nucleotide-binding protein G(o) subunit alpha (Homo sapiens), P09471 | actives lie on both sides | binding response (% of control), % at 10 µM | 220,000 tested, 0.33% active | AID 1415, 2008; in the data active means binding response below about 49% or above about 150%; inactive means in between;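 further: fluorescent Galphao activated with aluminum fluoride binding bead-coupled RGS4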
GSH fluor: compound fluorescence on glutathione beads, profiling panel, artefact control, biophysical, 488/530 nm, flow cytometry | GSH beads flow cytometry, compound fluorescence 488/530 nm; active compounds read high | fluorescence (KMESF) at 10 µM | 190,000 tested, 0.25% active; in the data active means fluorescence above about 89;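 further: glutathione beads carrying GST-tagged Bcl family fusion proteins plus one bare bead set; values are compound well signal with DMSO vehicle wells as background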
Avidin bead fluor: green autofluorescence of compounds with avidin beads – biophysical, 488/530 nm, flow cytometry, artefact control, profiling panel; compound fluorescence 488/530 nm; active compounds read high; AID 1775, 2009; fluorescence (KMESF) at 10 µM; 220,000 tested, 0.38% active; in the data active means fluorescence above about 47
RGS-Gao: modulators of RGS–Galpha-o binding, primary screen, biochemical, multiplexed beads, flow cytometry, RGS4/7/8/16/19; shares compounds with RGS16-Gao; multiplexed bead flow cytometry; RGS4–Galpha-o binding response, % at 10 µM; 1,600 tested, 99% active;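 further: fluorescently labeled Galpha-o bound to GDP with aluminium fluoride binding biotinylated RGS beads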
Biotin-avidin: disruption of biotin probe capture by avidin, counter-screen for RGS protein interaction modulators, biochemical, flow cytometry, bead-based; streptavidin beads, fluorescein-biotin binding; inhibition, % at 10 µM; shares compounds with RGS16-Gao; 1,700 tested, under 10 active;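 active means inhibition above 50%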;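 further: median green fluorescence of gated singlet beads compared with DMSO control wells; 0% = DMSO wells and 100% = complete loss of bead fluorescence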
RGS8-Gao single: RGS8-Galphao binding modulators, confirmation, biochemical, multiplexed bead flow cytometry, single concentration; shares compounds with RGS16-Gao; bead-based flow cytometry RGS8-Galphao binding, fluorescence; actives lie on both sides; binding response (% of control), % at 10 µM; 1,700 tested, 3% active; AID 1836, 2009; in the data active means binding response below about 72% or above about 130%; inactive means in between;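 further: Galphao activated as GDP AlF4 complex before binding bead RGS8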
RGS7-Gao confirm: RGS7-Galphao binding modulators, confirmation, biochemical, multiplexed bead flow cytometry, single concentration. shares compounds with RGS16-Gao. bead-based flow cytometry RGS7-Galphao binding; actives lie on both sides. response (percent of control binding), % at 10 µM. 1,700 tested, 7.8% active; in the data active means response below about 75% or above about 130%; inactive means in between;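 further: fluorescent Galphao activated with GDP and aluminum fluoride binding bead-coupled RGS7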
RGS16-Gao conf: modulators of RGS16-Galphao protein binding, confirmation, biochemical, single concentration, multiplexed bead flow cytometry. shares compounds with RGS16-Gao. bead-based flow cytometry; actives lie on both sides. response (% of control binding), % at 10 µM. 1,700 tested, 4% active. AID 1838, 2009; in the data active means response below about 74% or above about 130%; inactive means in between;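 further: Galphao activated as the GDP aluminium fluoride complex binding bead-coupled RGS16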
RGS4-Gao single: modulators of RGS4-Galphao protein binding, confirmation, biochemical, single concentration, multiplexed bead flow cytometry; shares compounds with RGS16-Gao; actives lie on both sides; binding response (% of control), % at 10 µM; 1,700 tested, 4% active; in the data active means binding response below about 74% or above about 130%; inactive means in between
RGS19-Gao conf: regulators of RGS19-Galphao binding, confirmation, biochemical, single point, multiplexed bead flow cytometry. shares compounds with RGS16-Gao. bead-based flow cytometry RGS19-Galphao binding; actives lie on both sides. response (percent of control binding), % at 10 µM. 1,700 tested, 5% active. AID 1841, 2009; in the data active means response below about 50% or above about 160%; inactive means in between;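 further: 100% = no compound control and 0% = blank background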
* marks the source's active call; other numbers are inactive results; i = inactive; ? = inconclusive; / = not tested or not shown; [ ] = remark or other dose. A selection: hits, their analogues and other compounds. The true share with any hit is near 1.2%. Unless noted, how the calls were made is not given here.

SMILES	RGS16-Gao	RGS8-Gao	RGS7-Gao reg	RGS4-Gao reg	GSH fluor	Avidin bead fluor	RGS-Gao	Biotin-avidin	RGS8-Gao single	RGS7-Gao confirm	RGS16-Gao conf	RGS4-Gao single	RGS19-Gao conf
OCC(O)C(O)C(O)C(O)c1nc2ccccc2[nH]1 (stereo not drawn)	95	96	?	97	12	11	/	/	/	/	/	/	/
COc1ccc(/C=N/n2cnn(Cc3ccccc3Cl)c2=S)cc1	12*	15*	?	23*	10	0	/	-2	102	107	101	103	98
COC(=O)Cc1ccc(NC(=O)c2ccccc2Br)cc1	24*	28*	?	33*	16	3	/	0	99	98	100	98	99
O=C(CN1C(=O)COc2ccccc21)N(CCCN1CCOCC1)CC1CC=CCC1 (stereo not drawn)	/	/	/	/	45	/	/	-3	103	100	103	101	88
Cc1cc(=O)oc2cc(Oc3ncccc3[N+](=O)[O-])ccc12	98	98	88	94	11	10	/	/	/	/	/	/	/
CCOc1ccccc1-c1c2cc(O)c(=O)cc-2oc2cc(O)c(O)cc12	47	69	42*	85	10	4	85*	-2	64*	50*	63*	82	40*
COC(=O)Cc1[nH]nc2c1C(c1ccc(O)c(OC)c1)C(C#N)=C(N)O2 (stereo not drawn)	99	94	?	95	/	7	/	/	/	/	/	/	/
CCCN1C(=O)C2(SC(NC(C)=O)=NN2C(C)=O)c2cc(C)cc(C)c21 (stereo not drawn)	96	79	?	98	/	3	/	4	110	98	113	100	99
O=C(O)/C=C/C(=O)N1CCN(C(c2ccccc2)c2ccccc2)CC1	106	107	?	111	/	6	/	/	/	/	/	/	/
Cc1ccn2c(c1)nc(=S)n2C(=O)c1ccco1	94	97	105	103	18	4	/	/	/	/	/	/	/
CN(C)S(=O)(=O)c1cc(NC(=O)CN2CCN(c3ccccc3O)CC2)ccc1Cl	100	102	98	99	18	24	/	/	/	/	/	/	/
COCc1nnc(NC(=O)c2ccc(NC(C)=O)cc2)s1	50	64	53	46*	67	3	/	-2	104	100	108	100	81
COCCn1c(N)c(Sc2ccccc2[N+](=O)[O-])c(=O)[nH]c1=O	128	122	?	135	/	8	/	/	/	/	/	/	/
O=c1c2ccccc2sn1-c1ccccc1	-5.3*	18*	91	78	15	6	78*	-2	25*	85	0.1*	78	-0.4*
O=C(NCC1OCCc2ccccc21)c1ccc(NC(=O)c2ccc(Cl)cc2Cl)cc1 (stereo not drawn)	445*[activator]	143*[activator]	329*[activator]	315*[activator]	17	190*	/	4	98	95	90	94	73
CCCCCn1c(CN(C)Cc2ccccc2)nc2c1c(=O)n(C)c(=O)n2C	238*[activator]	129	110	110	11	7	110*	-3	100	100	99	100	103
CCOC(=O)c1ccc(N2C(=O)CC(N3CCN(C/C=C/c4ccccc4)CC3)C2=O)cc1 (stereo not drawn)	i	153*[activator]	122	134	66	7	134*	0	109	108	112	105	115
CC(C)(C(=O)Nc1nccs1)c1ccccc1	147	139	156*[activator]	137	13	12	137*	3	103	109	104	106	107
O=C(CCC(=O)Nc1ccc(Cl)cc1Cl)NNC(=O)[C@@H]1CCCC[C@@H]1C(=O)O	185*[activator]	128	107	108	11	5	108*	1	101	105	103	103	101
CCN(CC)C(=O)CN1CCN(c2ncccn2)CC1	271	142*[activator]	122	120	31	3	120*	0	100	86	93	96	83
COc1ccc(N(C(C)C(=O)N/N=C/c2cccnc2)S(C)(=O)=O)cc1 (stereo not drawn)	98	101	95	101	10	7	/	/	/	/	/	/	/
CN1C(=CC=C2C=C(I)C(=O)C(I)=C2)C(C)(C)c2ccccc21	98	97	?	102	/	20	/	/	/	/	/	/	/
COc1ccc(C(=O)Nc2nc3cc4c(cc3s2)OCCO4)c(OC)c1	102	105	?	105	/	14	/	/	/	/	/	/	/
Cc1cc(NC(=O)CCCOc2ccc(Cl)cc2Cl)no1	i	167*[activator]	131	142	23	5	142*	/	/	/	/	/	/
Fc1ccc(-c2nc(-c3cnccn3)no2)c(Cl)c1	103	101	?	103	/	6	/	/	/	/	/	/	/
CN(C)C(=O)CSc1nc2ccccc2c(=O)[nH]1	109	97	277*[activator]	127	24	165*	127*	1	102	95	105	101	102
COC(=O)CCCC(=O)N1CCCC(CNS(=O)(=O)c2ccc(OC)cc2)C1 (stereo not drawn)	110	103	94	97	19	10	/	/	/	/	/	/	/
